Reference: PubChem BioAssay (EPA / NIEHS)
Results filed as inconclusive are left out. Calls of active or inactive are those of the source. The calls were made as follows, unless noted: active = hit-call score of the fitted dose curve at least 0.9, where 1 is the maximum; inactive = score below 0.9.

Assays:
[1] = ATG_M_32_TRANS: Attagene TRANS-FACTORIAL HepG2 Assay for M32 Transcription Factor (Internal Marker) (AID 2282984; active = hit-call score of the fitted dose curve at least 0.9, where 1 is the maximum;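 also: transcript level of a background control reporter unit measured by RT-PCR and capillary electrophoresis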); details: HepG2 Attagene TRANS M32 internal marker reporter
Method in brief: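 Read-out: fluorescent reporter cDNA fragments resolved by capillary electrophoresis after RT-PCR of total RNA. Transfected HepG2 cells were exposed to chemical for 24 h. Activity scored in the positive direction relative to DMSO.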

[2] = biological target: Nuclear receptor subfamily 4 group A member 2 (Homo sapiens) (UniProt P43354); assay: ATG_NURR1_TRANS: Attagene TRANS-FACTORIAL HepG2 Assay for human Nuclear Receptor Related Protein 1 (NURR1) (AID 2282985; active = hit-call score of the fitted dose curve at least 0.9, where 1 is the maximum); details: HepG2 Attagene TRANS reporter, mRNA readout
Chain of Nuclear receptor subfamily 4 group A member 2 (Homo sapiens) (P43354 whole entry, looked up, the tested form may be a part): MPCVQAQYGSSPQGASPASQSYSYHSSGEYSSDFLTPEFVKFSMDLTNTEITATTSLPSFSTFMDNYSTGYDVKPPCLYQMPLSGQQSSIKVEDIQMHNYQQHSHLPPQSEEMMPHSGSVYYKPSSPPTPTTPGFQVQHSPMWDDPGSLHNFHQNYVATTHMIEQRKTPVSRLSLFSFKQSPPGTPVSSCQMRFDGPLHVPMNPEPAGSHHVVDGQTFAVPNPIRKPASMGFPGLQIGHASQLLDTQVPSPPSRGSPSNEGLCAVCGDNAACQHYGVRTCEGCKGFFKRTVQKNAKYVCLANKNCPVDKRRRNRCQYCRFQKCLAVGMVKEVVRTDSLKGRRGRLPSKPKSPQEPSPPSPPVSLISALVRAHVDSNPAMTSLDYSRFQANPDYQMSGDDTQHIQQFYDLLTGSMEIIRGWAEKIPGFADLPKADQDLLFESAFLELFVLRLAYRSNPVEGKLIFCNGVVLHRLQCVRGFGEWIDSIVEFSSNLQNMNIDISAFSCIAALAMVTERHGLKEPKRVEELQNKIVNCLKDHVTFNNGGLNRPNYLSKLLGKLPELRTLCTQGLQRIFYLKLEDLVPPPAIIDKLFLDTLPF
Method in brief: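 Read-out: reporter mRNA induction by RT-PCR plus capillary electrophoresis with fluorescence detection, after 24 h dosing of transfected HepG2 cells. Exogenous NR-Gal4 chimera activity drives GAL4-UAS reporter; activity fitted upward versus DMSO.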

[3] = biological target: Transcriptional activator Myb (Homo sapiens) (UniProt P10242); assay: ATG_Myb_CIS: Attagene CIS-FACTORIAL HepG2 Assay for human Myeloblastosis (Myb) Proto-Oncogene Transcription Factor (AID 2282986); details: HepG2 Attagene CIS-FACTORIAL Myb reporter transcription; actives raise or lower the signal
Chain of Transcriptional activator Myb (Homo sapiens) (P10242 whole entry, looked up): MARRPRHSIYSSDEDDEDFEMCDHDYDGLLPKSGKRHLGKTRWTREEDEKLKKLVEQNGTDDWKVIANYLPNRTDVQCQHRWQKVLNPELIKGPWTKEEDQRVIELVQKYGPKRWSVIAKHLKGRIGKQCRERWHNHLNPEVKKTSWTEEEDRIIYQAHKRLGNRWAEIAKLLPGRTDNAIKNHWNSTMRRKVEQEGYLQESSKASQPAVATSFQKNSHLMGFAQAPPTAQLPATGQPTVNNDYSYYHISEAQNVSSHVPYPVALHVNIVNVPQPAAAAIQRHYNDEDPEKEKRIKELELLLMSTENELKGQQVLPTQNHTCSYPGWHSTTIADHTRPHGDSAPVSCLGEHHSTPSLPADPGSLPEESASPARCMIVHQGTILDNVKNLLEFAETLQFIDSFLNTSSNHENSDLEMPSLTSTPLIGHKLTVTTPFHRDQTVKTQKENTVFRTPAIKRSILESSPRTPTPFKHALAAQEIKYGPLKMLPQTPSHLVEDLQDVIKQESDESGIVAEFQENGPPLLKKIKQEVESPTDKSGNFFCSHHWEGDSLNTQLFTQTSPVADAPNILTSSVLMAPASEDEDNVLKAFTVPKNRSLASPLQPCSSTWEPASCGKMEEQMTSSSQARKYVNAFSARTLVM
Method in brief: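 Transiently transfected HepG2 cells carrying a multiplexed cis-promoter reporter set report endogenous Myb activity after 24 h compound exposure. Reporter mRNA is read by RT-PCR with capillary electrophoresis of fluorescent products, fitted bidirectionally against DMSO.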

[4] = biological target: Nuclear respiratory factor 1 (Homo sapiens) (UniProt Q16656); assay: ATG_NRF1_CIS: Attagene CIS-FACTORIAL HepG2 Assay for human Nuclear Respiratory Factor 1 (NRF1) Orphan Gene (AID 2282987); details: HepG2 NRF1 cis-element reporter, Attagene multiplex; actives raise or lower the signal
Chain of Nuclear respiratory factor 1 (Homo sapiens) (Q16656 whole entry, looked up): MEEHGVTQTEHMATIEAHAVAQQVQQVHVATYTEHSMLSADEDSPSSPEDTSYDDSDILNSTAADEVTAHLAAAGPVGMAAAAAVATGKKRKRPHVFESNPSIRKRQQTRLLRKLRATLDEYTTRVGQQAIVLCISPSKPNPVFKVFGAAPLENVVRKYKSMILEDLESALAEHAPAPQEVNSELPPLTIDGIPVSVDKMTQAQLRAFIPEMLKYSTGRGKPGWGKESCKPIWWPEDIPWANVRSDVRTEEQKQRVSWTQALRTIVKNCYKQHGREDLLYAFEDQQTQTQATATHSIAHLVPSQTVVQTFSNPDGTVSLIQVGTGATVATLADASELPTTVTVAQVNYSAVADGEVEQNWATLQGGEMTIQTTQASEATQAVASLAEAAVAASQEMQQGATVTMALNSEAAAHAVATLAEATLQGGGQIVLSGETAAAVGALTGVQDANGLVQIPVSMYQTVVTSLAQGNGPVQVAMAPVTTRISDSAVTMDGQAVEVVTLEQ
Method in brief: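 HepG2 cells transiently transfected with multiple cis-regulated reporter units, exposed 24 h. Reporter mRNAs measured by RT-PCR, fluorescent labelling, HpaI digestion and capillary electrophoresis; bidirectional fitting against DMSO.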

[5] = ATG_NFI_CIS: Attagene CIS-FACTORIAL HepG2 Assay for human Nuclear Factor I (NFI) (AID 2282989); details: HepG2 cis-regulatory reporter, NFI response element transcription; actives raise or lower the signal
Method in brief: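 HepG2 cells transiently transfected with cis-element-driven multiplexed reporter transcription units, dosed for 24 h. Reporter mRNA quantified by RT-PCR, fluorescent labelling, HpaI digestion and capillary electrophoresis; bidirectional fit versus DMSO baseline.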

[6] = biological target: Myc proto-oncogene protein (Homo sapiens) (UniProt P01106); assay: ATG_Myc_CIS: Attagene CIS-FACTORIAL HepG2 Assay for human Myelocytomatosis (Myc) Proto-Oncogene Transcription Factor (AID 2282990); details: HepG2, Attagene cis-reporter transcription factor activity; actives raise or lower the signal
Chain of Myc proto-oncogene protein (Homo sapiens) (P01106 whole entry, looked up, the tested form may be a part): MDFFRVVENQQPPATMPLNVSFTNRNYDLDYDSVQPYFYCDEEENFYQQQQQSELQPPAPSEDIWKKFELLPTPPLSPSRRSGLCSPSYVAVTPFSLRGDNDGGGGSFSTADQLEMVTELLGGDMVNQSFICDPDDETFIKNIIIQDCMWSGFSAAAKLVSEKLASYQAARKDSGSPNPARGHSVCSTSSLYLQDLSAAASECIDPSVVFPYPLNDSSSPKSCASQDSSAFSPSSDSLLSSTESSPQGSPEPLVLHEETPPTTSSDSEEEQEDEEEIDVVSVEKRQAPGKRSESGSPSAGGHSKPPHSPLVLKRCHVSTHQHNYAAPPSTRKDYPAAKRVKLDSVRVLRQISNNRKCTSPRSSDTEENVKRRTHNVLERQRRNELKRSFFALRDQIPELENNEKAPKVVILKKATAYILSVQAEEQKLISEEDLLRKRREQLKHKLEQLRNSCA
Method in brief: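 Fluorescence intensity of reporter-specific cDNA fragments, separated by capillary electrophoresis, gives the signal. Transfected HepG2 cells carrying cis-promoter reporter constructs are incubated with compound for 24 h; DMSO serves as baseline.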

[7] = ATG_NF_kB_CIS: Attagene CIS-FACTORIAL HepG2 Assay for human Nuclear Factor Kappa B (NF-kB) (AID 2282991); details: HepG2 Attagene cis-factorial NF-kB reporter mRNA; actives raise or lower the signal
Method in brief: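 HepG2 cells transfected with cis-promoter-driven reporter units, so endogenous transcription factor activity is measured. Reporter mRNA quantified 24 h after dosing by RT-PCR and capillary electrophoresis, with bidirectional fitting against DMSO.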

[8] = ATG_NRF2_ARE_CIS: Attagene CIS-FACTORIAL HepG2 Assay for human Nuclear Factor Erythroid 2 Related Factor 2 (NFR2) response to Antioxidant Response Elements (ARE) (AID 2282992); details: HepG2 Attagene ARE/NRF2 reporter, transcription factor activity; actives raise or lower the signal;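 as to AC50: reporter mRNA level measured by RT-PCR and capillary electrophoresis fluorescence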
Method in brief: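 Using transiently transfected HepG2 cells exposed for 24 h, reporter mRNA levels were determined by RT-PCR with fluorescent primer extension and capillary electrophoresis, analysed for gain or loss of signal against DMSO.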

[9] = ATG_Oct_MLP_CIS: Attagene CIS-FACTORIAL HepG2 Assay for human Octamer-Binding Transcription Factor (Oct) (AID 2282993); details: HepG2 Attagene cis-factorial Oct reporter, mRNA; actives raise or lower the signal
Method in brief: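 HepG2 cells transiently transfected with cis-promoter-driven multiplexed reporter transcription units, dosed for 24 h. Reporter mRNA quantified by RT-PCR, fluorescent labelling, HpaI digestion and capillary electrophoresis; bidirectional fits versus DMSO baseline.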

[10] = biological target: Cellular tumor antigen p53 (Homo sapiens) (UniProt P04637); assay: ATG_p53_CIS: Attagene CIS-FACTORIAL HepG2 Assay for human p53 Transcription Factor (AID 2282994); details: HepG2 p53 cis-element reporter, Attagene mRNA; actives raise or lower the signal
Chain of Cellular tumor antigen p53 (Homo sapiens) (P04637 whole entry, looked up, the tested form may be a part): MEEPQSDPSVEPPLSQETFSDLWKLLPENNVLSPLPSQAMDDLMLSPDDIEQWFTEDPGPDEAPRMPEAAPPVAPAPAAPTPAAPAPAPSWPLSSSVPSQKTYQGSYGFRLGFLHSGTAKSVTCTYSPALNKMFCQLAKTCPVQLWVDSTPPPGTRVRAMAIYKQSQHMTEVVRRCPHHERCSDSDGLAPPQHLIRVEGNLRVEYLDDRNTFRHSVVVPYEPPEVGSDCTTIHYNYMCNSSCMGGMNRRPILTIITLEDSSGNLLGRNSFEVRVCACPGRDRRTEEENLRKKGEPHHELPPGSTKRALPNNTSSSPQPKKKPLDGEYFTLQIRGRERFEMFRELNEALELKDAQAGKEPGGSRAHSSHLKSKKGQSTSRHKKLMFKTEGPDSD
Method in brief: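 In HepG2 cells, reporter transcription units under cis-regulatory promoters were transiently introduced. Following 24 h treatment, RNA was processed to labelled, digested cDNA fragments read by capillary electrophoresis; fitting was bidirectional versus DMSO.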

[11] = biological target: Oxysterols receptor LXR-beta (Homo sapiens) (UniProt P55055); assay: ATG_LXRb_TRANS: Attagene TRANS-FACTORIAL HepG2 Assay for human Liver X Receptor beta (LXRb) (AID 2282981; active = hit-call score of the fitted dose curve at least 0.9, where 1 is the maximum); details: HepG2 Attagene TRANS GAL4-LXRb reporter, mRNA
Chain of Oxysterols receptor LXR-beta (Homo sapiens) (P55055 whole entry, looked up, the tested form may be a part): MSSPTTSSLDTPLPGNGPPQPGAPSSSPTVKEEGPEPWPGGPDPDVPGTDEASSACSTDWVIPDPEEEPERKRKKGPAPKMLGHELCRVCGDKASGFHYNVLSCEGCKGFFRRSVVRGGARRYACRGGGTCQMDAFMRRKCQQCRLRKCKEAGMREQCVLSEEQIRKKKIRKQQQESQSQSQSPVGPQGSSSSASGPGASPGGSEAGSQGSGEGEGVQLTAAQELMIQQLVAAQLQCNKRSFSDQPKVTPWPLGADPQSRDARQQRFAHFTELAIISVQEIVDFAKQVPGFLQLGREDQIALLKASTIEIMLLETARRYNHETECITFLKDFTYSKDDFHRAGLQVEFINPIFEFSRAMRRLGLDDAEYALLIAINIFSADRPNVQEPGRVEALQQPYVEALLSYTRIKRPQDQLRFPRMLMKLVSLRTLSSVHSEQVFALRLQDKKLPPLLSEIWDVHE
Method in brief: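 Readout: fluorescent reporter mRNA fragments resolved by capillary electrophoresis after RT-PCR. System: transiently transfected human HepG2, exogenous LXRb-Gal4 chimera driving GAL4-UAS reporter, 24 h dosing. Activity fitted upward against DMSO baseline.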

[12] = ATG_M_06_TRANS: Attagene TRANS-FACTORIAL HepG2 Assay for M06 Transcription Factor (Internal Marker) (AID 2282983; active = hit-call score of the fitted dose curve at least 0.9, where 1 is the maximum;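 also: reporter transcript level by RT-PCR then capillary electrophoresis fluorescence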); details: HepG2 Attagene TRANS M06 internal marker reporter
Method in brief: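 Background control endpoint: reporter mRNA from transiently transfected HepG2 after 24 h dosing, detected by RT-PCR with capillary electrophoresis fluorescence. Analysed for gain versus DMSO.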

[13] = biological target: Hepatocyte nuclear factor 4-alpha (Homo sapiens) (UniProt P41235); assay: ATG_HNF4a_TRANS: Attagene TRANS-FACTORIAL HepG2 Assay for human Hepatocyte Nuclear Factor 4 alpha (HNF4a) (AID 2282982; active = hit-call score of the fitted dose curve at least 0.9, where 1 is the maximum); details: HepG2 HNF4a transactivation reporter, mRNA readout
Chain of Hepatocyte nuclear factor 4-alpha (Homo sapiens) (P41235 whole entry, looked up): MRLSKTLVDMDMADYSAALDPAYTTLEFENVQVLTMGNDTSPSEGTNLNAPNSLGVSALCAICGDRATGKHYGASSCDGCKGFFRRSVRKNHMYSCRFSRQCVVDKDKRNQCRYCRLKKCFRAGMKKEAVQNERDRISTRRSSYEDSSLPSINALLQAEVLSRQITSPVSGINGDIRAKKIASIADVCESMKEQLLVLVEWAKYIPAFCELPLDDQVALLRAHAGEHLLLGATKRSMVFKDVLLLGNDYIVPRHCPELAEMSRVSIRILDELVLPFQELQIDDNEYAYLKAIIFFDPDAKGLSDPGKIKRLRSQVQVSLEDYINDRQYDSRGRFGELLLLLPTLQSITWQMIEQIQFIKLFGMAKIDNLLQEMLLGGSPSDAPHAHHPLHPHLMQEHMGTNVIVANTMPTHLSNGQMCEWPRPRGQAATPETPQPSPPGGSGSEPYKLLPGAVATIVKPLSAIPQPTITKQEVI
Method in brief: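 Transient MRTU transfection of HepG2, 24 h dosing. Readout: reporter mRNA via RT-PCR + capillary electrophoresis, fluorescence; activity fit upward relative to DMSO control.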

[14] = BSK_3C_TissueFactor: BioMAP Diversity Plus: 3C Assay for Tissue Factor Biomarker Activity (AID 2282997); details: BioMAP 3C HUVEC, tissue factor biomarker readout; actives raise or lower the signal
Method in brief: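 After a 24 h chemical exposure of primary human umbilical vein endothelial cells, Tissue Factor levels were quantified by ELISA.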

[15] = BSK_3C_uPAR: BioMAP Diversity Plus: 3C Assay for Urokinase-type plasminogen activator receptor (uPAR) Biomarker Activity (AID 2282998); details: BioMAP 3C HUVEC, uPAR biomarker ELISA; actives raise or lower the signal
Method in brief: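 Human umbilical vein endothelial primary cells were exposed to test chemical for 24 h. Cell-surface uPAR was then quantified by ELISA, and responses were fitted bidirectionally against DMSO as negative control and baseline.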

[16] = BSK_3C_VCAM1: BioMAP Diversity Plus: 3C Assay for Vascular cell adhesion molecule 1 (VCAM1) Biomarker Activity (AID 2282999); details: BioMAP 3C HUVEC, VCAM1 ELISA, cytokine-stimulated; actives raise or lower the signal
Method in brief: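 HUVEC primary cells, 24 h compound exposure; VCAM-1 by ELISA; gain/loss of signal fitted bidirectionally vs DMSO baseline.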

[17] = BSK_4H_Eotaxin3: BioMAP Diversity Plus: 4H Assay for Eotaxin 3 Biomarker Activity (AID 2283000); details: primary human endothelial cells (HUVEC); actives raise or lower the signal;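 also: CCL26 protein level quantified by ELISA in parallel with SRB cytotoxicity check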
Method in brief: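 Chemicals were added to human umbilical vein endothelium cultures, and Eotaxin-3 was quantified by ELISA at 24 h. Values were derived by bidirectional fitting with DMSO serving as negative control and activity baseline.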

CC(C)CCCC(C)CC=O (stereo unspecified)
outcome [1]: inactive
outcome [2]: inactive
outcome [3]: inactive
outcome [4]: inactive
outcome [5]: inactive
outcome [6]: inactive
outcome [7]: inactive
outcome [8]: inactive
outcome [9]: inactive
outcome [10]: inactive

O=S(=O)(O)c1ccc2cc(O)c(S(=O)(=O)O)cc2c1
outcome [11]: inactive
outcome [1]: inactive
outcome [3]: inactive
outcome [5]: inactive
outcome [6]: inactive
AC50 [7]: 120 µM (active)
AC50 [8]: 46.6 µM (active)
outcome [9]: inactive
AC50 [10]: 182 µM (active)

COc1c2ccoc2cc2oc(=O)ccc12
outcome [11]: inactive
outcome [2]: inactive
outcome [3]: inactive
outcome [4]: inactive
outcome [5]: inactive
outcome [6]: inactive
outcome [9]: inactive
outcome [10]: inactive

CCOC(=O)[C@H](C)O
outcome [12]: inactive
outcome [1]: inactive
outcome [2]: inactive
outcome [3]: inactive
outcome [4]: inactive
outcome [6]: inactive
outcome [7]: inactive
AC50 [8]: 26.7 µM (active)
outcome [9]: inactive
outcome [10]: inactive

NC(=O)OCC(COC(N)=O)c1ccccc1
outcome [13]: inactive
outcome [12]: inactive
outcome [2]: inactive
outcome [3]: inactive
outcome [5]: inactive
outcome [6]: inactive
outcome [7]: inactive
outcome [8]: inactive
outcome [10]: inactive

CCC(C)(C)C1CCCCC1OC(C)=O (stereo unspecified)
outcome [12]: inactive
outcome [1]: inactive
outcome [2]: inactive
outcome [3]: inactive
outcome [4]: inactive
outcome [5]: inactive
outcome [6]: inactive
AC50 [8]: 134 µM (active)
outcome [9]: inactive
outcome [10]: inactive

CC(CC=O)CCCC(C)(C)O (stereo unspecified)
outcome [1]: inactive
outcome [2]: inactive
outcome [3]: inactive
outcome [4]: inactive
outcome [5]: inactive
outcome [6]: inactive
outcome [7]: inactive
outcome [8]: inactive
outcome [9]: inactive

C[Si](C)(CCCN)O[Si](C)(C)CCCN
outcome [11]: inactive
outcome [1]: inactive
outcome [4]: inactive
outcome [5]: inactive
outcome [6]: inactive
outcome [7]: inactive
outcome [8]: inactive
outcome [9]: inactive
outcome [10]: inactive

Cc1cc(=O)n(-c2ccccc2)n1C
outcome [1]: inactive
outcome [2]: inactive
outcome [4]: inactive
outcome [6]: inactive
outcome [7]: inactive
outcome [8]: inactive
outcome [9]: inactive
outcome [10]: inactive

CCCCCCC1(C)CCC(=O)O1 (stereo unspecified)
outcome [12]: inactive
outcome [1]: inactive
outcome [3]: inactive
outcome [4]: inactive
outcome [5]: inactive
outcome [6]: inactive
outcome [7]: inactive
outcome [8]: inactive
outcome [10]: inactive

CCO[Si](C)(OCC)OCC
outcome [12]: inactive
outcome [3]: inactive
outcome [4]: inactive
outcome [5]: inactive
outcome [6]: inactive
outcome [7]: inactive
outcome [8]: inactive
outcome [9]: inactive
outcome [10]: inactive
outcome [14]: inactive
outcome [15]: inactive
outcome [16]: inactive
outcome [17]: inactive

Cc1cccc(N)n1
outcome [12]: inactive
outcome [3]: inactive
outcome [5]: inactive
outcome [6]: inactive
outcome [8]: inactive
outcome [9]: inactive
outcome [10]: inactive

Cn1c([N+](=O)[O-])cnc1COC(N)=O
outcome [11]: inactive
outcome [2]: inactive
outcome [3]: inactive
outcome [4]: inactive
outcome [7]: inactive
outcome [8]: inactive
outcome [9]: inactive
outcome [10]: inactive

NCCCN1CCN(CCCN)CC1
outcome [1]: inactive
outcome [3]: inactive
outcome [4]: inactive
outcome [5]: inactive
outcome [6]: inactive
outcome [7]: inactive
AC50 [8]: 81.2 µM (active)
outcome [10]: inactive

CCCCCCOc1cc(C)c(O)c(C)c1C
outcome [13]: inactive
outcome [12]: inactive
outcome [2]: inactive
outcome [3]: inactive
outcome [4]: inactive
outcome [5]: inactive
AC50 [7]: 16.5 µM (active)
AC50 [8]: 7.78 µM (active)
outcome [9]: inactive
outcome [10]: inactive

Cc1cc(C)c(C)cc1C
outcome [13]: inactive
outcome [1]: inactive
outcome [3]: inactive
outcome [6]: inactive
outcome [7]: inactive
outcome [8]: inactive
outcome [10]: inactive

CCCCCCCCCCCCCOP(=O)(O)O
outcome [11]: inactive
outcome [3]: inactive
outcome [4]: inactive
outcome [5]: inactive
outcome [6]: inactive
outcome [7]: inactive
outcome [8]: inactive
outcome [9]: inactive
outcome [10]: inactive

O=C(O)Cc1c(Cl)ccc(Cl)c1Cl
outcome [13]: inactive
outcome [1]: inactive
outcome [3]: inactive
outcome [4]: inactive
outcome [5]: inactive
outcome [6]: inactive
outcome [8]: inactive
outcome [10]: inactive

CCCCOCCOC(=O)COc1nc(Cl)c(Cl)cc1Cl
outcome [1]: inactive
outcome [3]: inactive
outcome [4]: inactive
outcome [5]: inactive
outcome [6]: inactive
outcome [7]: inactive
outcome [8]: inactive
outcome [9]: inactive
outcome [10]: inactive

O=C(C=Cc1ccccc1)OCc1ccccc1
outcome [12]: inactive
outcome [1]: inactive
outcome [2]: inactive
outcome [3]: inactive
outcome [4]: inactive
outcome [5]: inactive
outcome [6]: inactive
outcome [7]: inactive
AC50 [8]: 34.4 µM (active)
outcome [9]: inactive
outcome [10]: inactive
